Source: PubChem
NCOA1 inh = inhibits human SRC1 coactivator; Q15788; HEK293 GAL4-SRC1 luciferase reporter, luminescence; inhibition, % at 3.6 µM; 0.12% of 360,000 active;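 active means inhibition above the campaign mean plus 3 SD, with each screening campaign given its own cutoff, cut at about 60% in these data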
SRC2 inh = human SRC2 (NCOA2) inhibition; Q15596; HEK293 GAL4-SRC2 luciferase reporter, luminescence; inhibition, % at 9 µM; 0.17% of 370,000 active; AID 651957;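 active means inhibition above the mean inhibition of all tested compounds plus 3 SD, set per campaign, cut at about 52% in these data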
LRH-1 inv ag = NR5A2 inverse agonism in reporter assay | O00482 | AID 602396 | inhibition, % at 3.6 µM | HEK293T StAR-luciferase reporter, LRH-1 transfected, 24 h | 0.13% of 360,000 active;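 active means inhibition above the mean inhibition of all tested compounds plus 3 SD, cut at about 73% in these data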
SRC3 inh = inhibitors of human steroid receptor coactivator 3 (SRC3). Q9Y6Q9. HEK293 GAL4-SRC3 luciferase reporter, luminescence. inhibition, % at 3.6 µM. 0.17% of 360,000 active. AID 588352;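 active means inhibition above a per-campaign cutoff, the mean of all compounds plus 3 SD, cut at about 60% in these data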;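 further: higher means less SRC3-driven luciferase light from the GAL4 reporter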
GalR3 antagonist = antagonists of human GalR3; O60755; HEK293 GalR3-CNG cAMP membrane potential fluorescence; galR3 body fused to GalR1 C-terminus; inhibition, % at 3 µM; 0.44% of 360,000 active; AID 651719;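 active means inhibition above the screen-wide average plus 3 SD, cut at about 13% in these data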;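 further: forskolin and galanin both at EC90 stimulate the cells; cAMP rise reported by CNG channel membrane potential dye signal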
Target sequence (O60755 1-299 limits assumed): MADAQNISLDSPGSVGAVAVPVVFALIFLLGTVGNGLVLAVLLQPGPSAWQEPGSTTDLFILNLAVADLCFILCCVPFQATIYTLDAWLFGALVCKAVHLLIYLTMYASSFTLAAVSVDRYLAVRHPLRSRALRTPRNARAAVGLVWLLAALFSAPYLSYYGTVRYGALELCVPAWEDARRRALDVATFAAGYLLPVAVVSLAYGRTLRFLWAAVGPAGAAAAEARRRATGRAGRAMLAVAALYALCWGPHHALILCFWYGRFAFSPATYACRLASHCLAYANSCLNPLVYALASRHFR
NR2F2 inh = NR2F2 (human) inhibition, primary screen; P24468; HEK293T NGFI-A luciferase reporter, luminescence; inhibition, % at 8.6 µM; 0.7% of 370,000 active;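 active means inhibition above a per-plate cutoff, mean inhibition of test wells between control levels plus 3 SD, cut at about 38% in these data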;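 further: cells cotransfected with COUP-TFII expression vector driving the NGFI-A reporter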
GalR3 antag conf = confirmation of human galanin receptor 3 antagonists; shares compounds with GalR3 antagonist; inhibition, % at 3 µM; HEK293 GalR3 CNG cAMP biosensor, membrane potential fluorescence; galR3 fused to GalR1 carboxy tail; challenged with forskolin and galanin at EC90; AID 652245; 59% of 1,600 active;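 active means inhibition above the primary screen's cutoff, the mean inhibition of all screened compounds plus 3 SD, cut at about 13% in these data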
HEK-CNG parental = parental cell agonism counter-screen for GalR3 antagonists; 10% of 1,600 active; AID 652268; HEK293-CNG parental cells, cAMP membrane potential fluorescence; normalised: DMSO wells 0%, forskolin wells 100%; shares compounds with GalR3 antagonist; activation, % at 3 µM; in the data active means activation above about 1.3%
A number is an active result; . = inactive; / = no result shown. Hits are enriched below; roughly 1.1% of the tested compounds scored in any of these assays.

SMILES	NCOA1 inh	SRC2 inh	LRH-1 inv ag	SRC3 inh	GalR3 antagonist	NR2F2 inh	GalR3 antag conf	HEK-CNG parental
N#Cc1c(N)nc2c3c(sc(=N)c2c1N)NC(=O)CC3c1c(F)cccc1Cl (configuration not stated)	.	.	.	.	.	.	/	/
COc1ccc(CN(CCN2CCOCC2)C(=O)c2ccc(F)cc2F)cc1OC	/	.	/	/	/	.	/	/
CC(=O)NC(Cc1c[nH]c2ccccc12)C(=O)OCC(=O)Nc1ccc2c(c1)OCO2 (configuration not stated)	.	.	.	.	15	.	.	.
CCOCCCNC(=S)N1CCN(Cc2ccc3c(c2)OCO3)CC1	.	.	.	.	15.1	.	.	.
CCc1ccc(OCC(=O)Nc2ccc(-c3cc4ccccc4oc3=O)c(OC)c2)cc1	.	.	.	.	26	.	66	.
COc1ccc(/C=N/NC(=O)c2c(C)n(C)c3ccc(OC)cc23)c(OC)c1	.	.	.	.	14	.	.	.
NS(=O)(=O)c1ccc(CNC(=O)c2csc3c2CCCC3)cc1	.	.	.	.	27	.	13	.
COc1ccc2oc(C)c(C(=O)c3ccccc3)c2c1	.	.	.	.	.	.	/	/
Cc1ccc(CCNC(=O)C(C)n2nc(C)c3c(C)n(-c4ccccc4)nc3c2=O)cc1 (configuration not stated)	.	.	.	.	.	.	/	/
COC(=O)[C@]12C[C@H](CC(=O)N3CCCC3)C(=O)N(Cc3ccco3)C1=C[C@H](C1CCCC1)O[C@@H]2C	/	.	/	/	/	.	/	/
Cc1c(C#N)c(N)nc2c3c(sc12)NC(=O)CC3c1ccc(Cl)cc1 (configuration not stated)	.	.	.	.	25	.	48	.
COC(=O)COc1cccc(NC(=O)c2cccc(C)c2)c1	.	.	.	.	20	.	57	.
O=C(CSc1nnc(-c2n[nH]c3ccccc23)n1-c1ccccc1)Nc1cccc(Cl)c1	.	.	.	.	21.0	.	13.6	.
CC(C)CCNC(=O)[C@H]1COC(O)([C@H](Cc2ccccc2)NC(=O)[C@@H](NC(=O)OCc2ccccc2)C(C)C)CN1C (some centres not stated)	/	/	/	/	/	.	/	/
O=C(Cn1nnc(-c2ccc(N3CCOCC3)cc2)n1)c1ccc(F)cc1	/	.	/	/	/	.	/	/
COc1ccccc1CCNC(=O)C(=O)NCC1OCCN1S(=O)(=O)c1ccc2c(c1)OCCO2 (configuration not stated)	.	.	.	.	14	.	.	.
C[C@H]1[C@@H](OC(=O)NCc2cccc(C(F)(F)F)c2)CC[C@@]23CCCN2C(=O)CCC[C@@H]13	/	/	/	/	/	.	/	/
Cc1nc(SCC(N)=O)[nH]c(=O)c1C	/	/	/	/	/	.	/	/
Cc1nnc(SCc2nc3scc(-c4ccccc4)c3c(=O)[nH]2)s1	.	.	.	.	14	.	.	.
COC(C[C@H]1O[C@H]1[C@H](O)[C@H](C)OCc1ccccc1)OC	.	.	.	.	/	.	.	.
O=C(Nc1ccc2c(c1)OCCO2)NC1CCCCC1	.	.	.	.	/	.	.	.
COc1ccccc1NS(=O)(=O)c1cccc(C(=O)NC2CCN(Cc3ccccc3)CC2)c1	.	/	.	.	/	/	/	/
CCOC(=O)[C@]12CCCCC/C=C\1N(Cc1ccc(OC)cc1)C(=O)[C@H]2CC(=O)NCc1cccs1	/	.	/	/	/	.	/	/
CC(NC(=O)Nc1nnc(C(F)(F)F)s1)(C(F)(F)F)C(F)(F)F	.	.	90	84	81	45	88	.
O=C(O)CC12CC3CC(C1)CC(n1ncc(NCc4ccco4)c(Cl)c1=O)(C3)C2	.	.	.	.	15	.	.	.
SMILES	NCOA1 inh	SRC2 inh	LRH-1 inv ag	SRC3 inh	GalR3 antagonist	NR2F2 inh	GalR3 antag conf	HEK-CNG parental
CCOc1ccccc1N1CCN(Cc2cccc(OC)c2O)CC1	.	.	.	.	.	.	/	/
O=C(CNCc1ccc(F)cc1)Nc1ccccc1[N+](=O)[O-]	.	.	.	.	24	.	.	.
O=C(NC1CCCCN(Cc2cccc(C(F)(F)F)c2)C1=O)c1ccc(F)c(F)c1 (configuration not stated)	/	.	/	/	/	.	/	/
NC(=O)C1CCN(C(=O)c2ccc3nc(N4CCCCC4)sc3c2)CC1	.	.	.	.	16	.	.	.
C[C@H]1[C@@H](OC(=O)N2CCN(c3ccccc3)CC2)CC[C@@]23CCCN2C(=O)CCC[C@@H]13	/	/	/	/	/	.	/	/
COc1ccc(CNC(=O)CN(C(=O)CCC(=O)Nc2ccccn2)c2cccc(C)c2)cc1	.	.	.	.	13	.	30	1.3
CCN1/C(=C\C(=S)Nc2ccccc2)Sc2ccccc21	.	.	.	.	.	.	/	/
COCCC1CCCCN1C(=O)c1cc(COc2ccc(C)nc2)on1 (configuration not stated)	.	.	.	.	.	.	/	/
Cc1cc(C#N)c(C)c(SCc2[nH]nc3c2C(c2ccccc2)C(C#N)=C(N)O3)n1 (configuration not stated)	.	.	.	.	27	.	.	.
COC(=O)[C@]12C[C@H](CC(=O)N3CCN(C(=O)c4ccco4)CC3)C(=O)N(Cc3ccccc3)C1=C[C@H](COCc1ccccc1)O[C@@H]2C	/	.	/	/	/	.	/	/
O=[N+]([O-])c1cc(S(=O)(=O)c2ccc(N3CCCCC3)c([N+](=O)[O-])c2)ccc1N1CCCCC1	.	.	.	.	27.1	.	.	2.2
COc1ccc2oc(C)c(C(=O)Cn3ccnc3)c2c1	.	.	.	.	15	.	.	.
O=C(NCC(=O)N1CCN(c2ccccc2)CC1)c1ccc(Cl)cc1	.	.	.	.	13.7	.	.	.
CCn1c2ccccc2c2cc(C3C(C#N)=C(N)Oc4n[nH]c(COC)c43)ccc21 (configuration not stated)	.	.	.	.	41	.	26	.
COc1ccc(CN(C)C(C#Cc2ccccc2)Cc2ccccc2)c(OC)c1 (configuration not stated)	/	.	/	/	/	.	/	/
CCCCNS(=O)(=O)CC1NCc2ccc(C)cc21 (configuration not stated)	/	.	/	/	/	.	/	/
CN(C)c1ccc(/C=C2\CCC/C(=C\c3ccccc3)C2=O)cc1	.	.	.	.	.	.	/	/
Fc1ccc(-c2n[nH]c(=S)n2N=Cc2ccc(-c3ccccc3)cc2)cc1	/	.	/	/	/	.	/	/
Cc1ccc(NC(=O)COc2cccc(C)c2C)cc1S(=O)(=O)N1CCCCCC1	.	.	.	.	.	.	/	/
CCOC(=O)c1ccc(Oc2cn[nH]c2-c2ccc(O)cc2O)cc1	.	.	.	.	17	.	.	4.4
COCOc1cc(O)c(C(=O)/C=C/c2ccccc2)c(OCOC)c1	.	.	.	.	21.5	.	19.8	.
CCOC(=O)CC[C@H]1CC[C@]2(CCCN(S(=O)(=O)C3CCCCC3)C2)O1	/	.	/	/	/	.	/	/
CN(Cc1ccc2c(c1)CCCN2C)C(=O)[C@H]1O[C@@H](n2cnc3c(N)ncnc32)[C@H](O)[C@@H]1O	.	.	.	.	42	.	85	.
